Reference: PubChem BioAssay AID584 (National Center for Advancing Translational Sciences (NCATS), 2007)
Screen size: about 71,000 compounds; about 65 (0.09%) were called active. The full list was thinned out, with actives kept by preference. A number with no mark means an inactive call. Calls follow the shape of the dose curve; as a rule, active = well fitted curve in the direction sought with a large enough effect; inconclusive = small, poorly fitted or top-dose-only effect; inactive = flat fitted curve, though single readings scatter.

What follows are molecules tested against Beta-lactamase (Escherichia coli (strain K12)) (UniProt P00811) (assay: Promiscuous and Specific Inhibitors of AmpC Beta-Lactamase (assay with detergent)). Conditions: purified AmpC, nitrocefin hydrolysis with detergent; series mostly up to 28.7 µM; activity change, negative = inhibition: at the top concentration.
Sequence of Beta-lactamase (Escherichia coli (strain K12)) (P00811 whole entry, looked up): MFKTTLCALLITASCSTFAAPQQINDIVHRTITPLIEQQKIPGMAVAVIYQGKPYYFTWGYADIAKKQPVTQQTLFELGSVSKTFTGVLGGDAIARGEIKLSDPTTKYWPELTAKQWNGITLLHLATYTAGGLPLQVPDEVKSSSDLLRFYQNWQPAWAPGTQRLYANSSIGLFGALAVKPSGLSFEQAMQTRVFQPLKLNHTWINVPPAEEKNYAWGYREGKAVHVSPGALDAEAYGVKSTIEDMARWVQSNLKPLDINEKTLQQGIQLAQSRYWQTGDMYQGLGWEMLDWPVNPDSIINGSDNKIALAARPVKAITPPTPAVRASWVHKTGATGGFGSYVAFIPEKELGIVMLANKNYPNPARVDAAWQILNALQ
Experimental: NIH Molecular Libraries Screening Centers Network [MLSCN]
NIH Chemical Genomics Center [NCGC]
PI Name: Shoichet, Brian K.
This aggregation profiling approach exploits the sensitivity of aggregate formation to detergent. Inhibition of b-lactamase is measured in the presence and absence of 0.01% Triton X-100. This particular assay had the prescence of 0.01% Triton X-100. See Pubchem assay "Promiscuous and Specific Inhibitors of AmpC Beta-Lactamase (assay without detergent)" for related screen. Compounds that inhibit only in the absence of detergent are considered likely promiscuous aggregators.
A screen of 1,030 compounds was performed in Brian Shoichet's lab in 96-well format. AmpC activity was measured by following the absorbance at 480 nm. Nitrocefin is a chromogenic substrate: while nitrocefin is yellow (lmax 390 nm), the product of its hydrolysis is red (lmax 486 nm, 17,000 M-1). AmpC beta lactamase was provided by Brian Shoichet and Brian Feng, UCSF.
NCGC Assay Protocol Summary:
20 mM phosphate buffer, pH 7.0
Triton X-100: No Detergent screen: 0.0001%, Detergent screen: 0.01%.
Buffer in columns 3 and 4 as negative control (no enzyme).
5.3 nM AmpC in columns 1, 2, 5-48. Titration of UCSF compound 9 control (from 10 mM, then 1:2) pin-transferred to column 2. Column 1 is neutral (100% activity).
Six uL of reagents were dispensed to 1536-well Greiner black clear bottom plates. Compounds and controls (23 nL) were transferred via Kalypsys PinTool. The plates were incubated for 15 min at room temperature, and then 2 uL of 800 uM solution of nitrocefin was added to start the reaction. The plates were immediately transferred to and read every 20 seconds for 4 min on ViewLux (Perkin-Elmer) High-throughput CCD imager using 480 nm absorbance protocol. During dispense, reagent bottles were kept submerged into 4 deg C water bath.
Keywords: NIH Roadmap, MLSCN, MLI, MLSMR, qHTS, NCGC, AmpC Beta-Lactamase, Aggregation
% is scaled to controls: 0 for no effect and ±100 for the full control effect.

Compound | activity change, negative = inhibition
COCC(C)NC(=O)c1ccc(Cl)c(Cl)c1 (stereo unspecified) | -5.24%
N#Cc1c2c(c(N3CCN(CCO)CC3)n3c1nc1ccccc13)CCCC2 | -1.69%
COc1ccc(CCN2CNc3c(c(=O)n(C)c(=O)n3C)C2)cc1OC | -3.65%
Cc1noc(C)c1-c1nccc(N2CCOCC2)n1 | 0.7%
Cc1ccc(C2(c3ccc(C)cc3)NC(=O)N(Cc3c(C)noc3C)C2=O)cc1 | -4.23%
Cc1ccc(S(=O)(=O)N2CCOCC2)cc1C(=O)NCc1ccc(F)cc1 | -4.01%
O=c1c(-c2ccc(F)cc2)nc2cnc(N3CCOCC3)nc2n1-c1ccccc1 | -2.6%
Cc1cc(Br)ccc1NC(=O)C1CCCO1 (stereo unspecified) | -2.73%
CC(C)(C)C(=O)CCN1C(=O)C2(OCCO2)c2ccccc21 | -1.15%
CC(C)N(C(=O)COC(=O)c1ccccc1C(=O)N1CCN(c2ccc(F)cc2)CC1)C(C)C | 9.33%
COc1ccccc1-c1nnc(SCC(=O)Nc2cc(C)on2)o1 | -4.26%
COC(=O)c1ccccc1NC(=O)CSc1ccccn1 | 0.234%
CCC(=O)c1ccc(OCC(O)CN2C(=O)NC(C)(C)C2=O)cc1 (stereo unspecified) | 10.9%
COC(=O)CNS(=O)(=O)c1ccc(Cc2ccc(S(=O)(=O)NCC(=O)OC)cc2)cc1 | 11.4%
CCn1c(-c2cc(OC)ccc2OC)csc1=Nc1c(C)n(C)n(-c2ccccc2)c1=O | -1.83%
O=C(CCCCn1c(=O)[nH]c2ccccc2c1=O)NCc1ccc2c(c1)OCO2 | 14.5%
CCn1c(CSc2ncccn2)nnc1SCC(=O)N1c2ccccc2CC1C (stereo unspecified) | 0.00583%
c1csc(CN2CCN(Cc3cccs3)C2c2cccs2)c1 | 3.14%
COC(=O)[C@@]1(Cc2ccccc2)[C@H]2c3cc(C(=O)N4CCCC4)n(Cc4ccc(C)o4)c3C[C@H]2CN1C(=O)c1ccccc1 | -3.5%
CCCCn1nnnc1NCc1cc(OC)c(OC)c(OC)c1 | -0.286%
COc1cc(Br)cc(/C=N/c2ncn[nH]2)c1O | -0.505%
CCOC(=O)c1cc(-c2nnc(-c3cc(OC)c(OC)c(OC)c3)o2)c(C)nc1C | 3.14%
COc1ccc(-c2noc(COc3ccc(Cl)c(C)c3)n2)cc1 | 8.41%
COc1ccc(S(=O)(=O)N2CCC(C(=O)N3CCc4ccccc4C3)CC2)cc1OC | -5.79%
Cc1ccc(C)n1-c1ccncc1 | -1.08%
O=C(O)Cc1ccc(-c2ccccc2)cc1 | 1% [at 12.8 µM]
